The experiment in a line: qHTS drug screen for cell cycle checkpoint inhibitors in PARPi-resistant BRCA-mutant ovarian cancer cell lines. (AID 1963452). The following applies: PEO1/OlaR viability, CellTiter-Glo luminescence, 96 h, stronger effect = lower value. An excerpt: Women's Malignancies Branch, Center for Cancer Research (CCR),
National Cancer Institute (NCI), National Institutes of Health (NIH), Bethesda, MD
Poly (ADP-ribose) polymerase inhibitors (PARPis) have changed the treatment paradigm in breast cancer gene (BRCA) - mutant high-grade serous ovarian carcinoma (HGSC). However, most patients eventually develop resistance to PARPis, highlighting an unmet need for improved therapeutic strategies. Using high-throughput drug screens, we identified ataxia telangiectasia and rad3-related protein/checkpoint kinase 1 (CHK1) pathway inhibitors as cytotoxic and further validated the activity of the CHK1 inhibitor (CHK1i) prexasertib in PARPi-sensitive and -resistant BRCA-mutant HGSC cells and xenograft mouse models. CHK1i monotherapy induced DNA damage, apoptosis, and tumor size reduction. We then conducted a phase 2 study (NCT02203513) of prexasertib in patients with BRCA-mutant HGSC. The treatment was well tolerated but yielded an objective response rate of 6% (1 of 17; one partial response) in patients with previous PARPi treatment. […] BRCA reversion mutation in previously PARPi-treated BRCA-mutant patients was not associated with resistance to CHK1i.
Among others, 1082 oncology drugs, both approved and investigational, were prioritized based on their status in clinical trial development. […] Drugs with average Z-AUC values less than -1.0 in all three cell lines were classified as "hits" resulting in 151 oncology drug hits. The screen also confirmed cross-resistance between olaparib and other PARPis (rucaparib, niraparib, and talazoparib) in PARPi-resistant PEO1/OlaR and PEO4.
[1] G. L. Lin, K. M. Wilson, M. Ceribelli, B. Z. Stanton, P. J. Woo, S. Kreimer, E. Y. Qin, X. Zhang, J. Lennon, S. Nagaraja, P. J. Morris, M. Quezada, S. M. Gillespie, D. Y. Duveau, A. M. Michalowski, P. Shinn, R. Guha, M. Ferrer, C. Klumpp-Thomas, S. Michael, C. McKnight, P. Minhas, Z. Itkin, E. H. Raabe, L. Chen, R. Ghanem, A. C. Geraghty, L. Ni, K. I. Andreasson, N. A. Vitanza, K. E.Warren, C. J. Thomas, M. Monje, Therapeutic strategies for diffuse midline glioma from high-throughput combination drug screening. Sci. Transl. Med. 11, (2019).
[2] T. M. Yamamoto, A. McMellen, Z. L. Watson, J. Aguilera, R. Ferguson, E. Nurmemmedov, T. Thakar, G. L. Moldovan, H. Kim, D. M. Cittelly, A. M. Joglar, E. P. Brennecke, H. Wilson, K. Behbakht, M. J. Sikora, B. G. Bitler, Activation of Wnt signaling promotes olaparib resistant ovarian cancer. Mol. Carcinog. 58, 1770 - 1782 (2019).
PROTOCOL TABLE (as described by Inglese J, Shamu CE and Guy RK. 2007)
SEQUENCE No. (e.g., 1, 2, 3, etc.); […] (e.g., Cells, Incubation, Reagent, etc.); VALUE; DESCRIPTION.
1; Compounds; 20nL; 1536-well white tissue culture-treated plates.
2; Cells; 5 uL; PEO1, PEO4, and PEO1/OlaR cells at 600 cells per well.
3; Incubation; 96 hr; 37C, 95% humidity, 5% CO2.
4; Reagent; 3 uL; CellTiter-Glo (Promega).
5; Incubation; 15 min; room temperature.
6; Detection; Luminescence, PHERAstar (BMG Labtech) plate reader.
NOTES (numbers refer to Sequence numbers above)
1. MIPE 5.0 compounds were acoustically dispensed by Echo Acoustic Liquid Handler (Beckman Coulter Life Sciences). Each compound was plated at an 11-point concentration range with 1:3 dilution. Bortezomib, a proteasome inhibitor (final concentration, 20 uM), was used as a positive.
2. PEO1, PEO4, and PEO1/OlaR were trypsinized and dispensed in 5 uLof growth medium using a Multidrop Combi dispenser at a density of 600 cells per well to allow compounds to be present during the exponential growth phase.
3. Plates were incubated for 96 hours at standard incubator conditions and covered by a stainless steel gasketed lid to prevent evaporation.
4. Three microliters of CellTiter-Glo (Promega) were added to each well.
5. Plates were incubated at room temperature for 15 min with a stainless-steel lid in place.
6. Luminescence readings were taken using PHERAstar (BMG Labtech). […]
(In general: In qHTS, concentration-response curves come from the screen itself.)

The mark [1] stands for this setting: measured here: PEO1 parental Z-AUC.

Activity calls are given as the source filed them. The call rests on the fitted dose curve. Where a SMILES comes first, the peptide text is derived from it. [ ]: non-standard residue; d: D form. The star is where a group is joined. Benzoyl(4-tBu) = CC(C)(C)c1ccc(C(=O)*)cc1; Lys(Et2) = CCN(CC)CCCC[C@H](N)C(=O)O

Turning to `CC/C(=C(/c1ccc(O)cc1)c1ccc(OCCNC)cc1)c1ccccc1`, the Z-AUC was 0.452 (inactive). Moreover, under setting [1], the Z-AUC turned out to be 0.257. For the same compound, the Z-AUC (measured here: PEO4 Z-AUC) was -0.283.

On to `O=C(NCc1ccccc1)[C@H](Cc1ccccc1)NC(=O)[C@H]1O[C@@H]1C(=O)NCCc1ccc(O)cc1`, for which the Z-AUC is 1.49 (inactive). For the same compound, under setting [1], the Z-AUC came to 0.636. In addition, the Z-AUC (measured here: PEO4 Z-AUC) is 0.423.

On to `Cc1ccc(NS(=O)(=O)c2cccc(C#N)c2)c2[nH]cc(C#N)c12`, for which the Z-AUC was -0.908 (inactive). Under setting [1], the Z-AUC is -1.02. Besides, the Z-AUC (measured here: PEO4 Z-AUC) is -1.95.

Turning to `N=C1S/C(=C\c2ccc(-c3ccc4c(c3)C(=O)NC4=O)o2)C(=O)N1c1ccc(Br)cc1`, the Z-AUC is 0.761 (inactive). Under setting [1], the Z-AUC was determined as 0.782. The Z-AUC (measured here: PEO4 Z-AUC) turned out to be 0.462.

As to `O=C1CC[C@H](N2Cc3c(OCc4ccc(CN5CCOCC5)cc4)cccc3C2=O)C(=O)N1`, the Z-AUC was 1.34 (inactive). Further, the Z-AUC under setting [1] turned out to be 1.06. The Z-AUC (measured here: PEO4 Z-AUC) was 1.23.

Take `Cc1c(NC(=O)c2cc(C(N)=O)nc3cc(F)ccc23)c(C(F)(F)F)nn1Cc1ccc(C(C)(C)C)cc1`: the Z-AUC is -0.453 (inactive). For the same compound, under setting [1], the Z-AUC was -0.106. Under “measured here: PEO4 Z-AUC”, the Z-AUC was found to be 0.0379.

Take `C=CC(=O)Nc1cccc(Oc2nc(Nc3ccc(N4CCN(C)CC4)c(F)c3)nc3[nH]ccc23)c1`: the Z-AUC was -1.38 (inactive). Also, the Z-AUC under setting [1] was -0.613. Further, the Z-AUC (measured here: PEO4 Z-AUC) is -0.658.

For the compound `CCN(CC)CCCC[C@H](NC(=O)[C@H](CC(C)C)NC(=O)[C@H](C)NC(=O)[C@H](Cc1ccccc1)NC(=O)c1ccc(C(C)(C)C)cc1)C(=O)N[C@@H](CO)C(=O)OC` ({Benzoyl(4-tBu)}-FAL[Lys(Et2)]S-OMe), the Z-AUC is -0.334 (inactive). For the same compound, under setting [1], the Z-AUC was 0.227. Where the note is “measured here: PEO4 Z-AUC”, the Z-AUC was -0.0734.

Regarding `Cc1nc(C)c(CN2CCN(C(c3ccc(F)cc3)c3ccc(F)cc3)CC2)nc1C`, the Z-AUC was -0.108 (inactive). Further, the Z-AUC under setting [1] was 0.777. Further, where the note is “measured here: PEO4 Z-AUC”, the Z-AUC was 1.05.

In the case of `C[C@@H](O)[C@@H]1NC(=O)[C@H](CCCCN)NC(=O)[C@@H](Cc2c[nH]c3ccccc23)NC(=O)[C@H](Cc2ccccc2)NC(=O)[C@@H](NC(=O)[C@H](N)Cc2ccccc2)CSSC[C@@H](C(=O)N[C@H](CO)[C@@H](C)O)NC1=O`, the Z-AUC was 0.896 (inactive). Further, the Z-AUC under setting [1] was found to be 0.495. For the same compound, for the setting “measured here: PEO4 Z-AUC”, the Z-AUC came out at 0.728.

`N#Cc1ccnc(N2C(=O)CC[C@H]2C(=O)N(c2cncc(F)c2)C(C(=O)NC2CC(F)(F)C2)c2ccccc2Cl)c1` (some centres not stated): the Z-AUC is 1.6 (inactive). For the same compound, the Z-AUC under setting [1] amounted to 0.937. Also, under “measured here: PEO4 Z-AUC”, the Z-AUC came to 1.33.

In the case of `Cn1nccc1Nc1nccc(-c2cc3c(s2)C(C)(C)N(CCN2CCOCC2)C3=O)n1`, the Z-AUC is -1.65 (inactive). Also, under setting [1], the Z-AUC was -0.829. The Z-AUC (measured here: PEO4 Z-AUC) was -0.419.

`COC[C@@H](c1ccc(C(F)(F)F)cc1)N1CCN(C2(C)CCN(C(=O)c3c(C)ncnc3C)CC2)C[C@@H]1C`: the Z-AUC was 1.18 (inactive). Besides, under setting [1], the Z-AUC was found to be 1.03. The Z-AUC (measured here: PEO4 Z-AUC) was determined as 0.78.

Take `Nc1cccc2c1CN([C@H]1CCC(=O)NC1=O)C2=O`: the Z-AUC was 0.0993 (inactive). Further, the Z-AUC under setting [1] was determined as 0.928. In addition, under “measured here: PEO4 Z-AUC”, the Z-AUC stood at 1.07.

The record behind these values is PubChem BioAssay (NCATS).
